# Beta2AR agonist: agonists of human beta-2 adrenergic receptor inducing internalization. Am2.2-beta2AR cells, FAP receptor internalization, flow cytometry. P07550. response, % (test concentration not listed). actives 0.43% (n = 340,000);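 active = response above a set limit, near 3 SD of response in nonfluorescent compounds, cut at about 42% in these data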
# MEKK2wt PB1 HTS: raises or lowers MEK5 binding to wildtype human MEKK2 PB1 domain. bead flow cytometry, Alexa488-MEK5 binding to MEKK2 WT; actives lie on both sides. actives 1.1% (n = 290,000). binding response (% of control), % at 10 µM; in the data active = binding response below about 67% or above about 130%
# GRK2 aptamer HTS: blocks RNA aptamer binding to human GRK2 | P25098 | bead flow cytometry, FAM-aptamer displacement from GRK2 | inhibition of aptamer binding, % at 10 µM | actives 0.59% (n = 330,000);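 active = inhibition of aptamer binding above 40%, roughly 3 SD of noise, on plates passing a quality check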;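 note: median bead fluorescence of bound FAM aptamer so fluorescent compounds give negative values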
# MEKK3 PB1 HTS: MEKK3-MEK5 PB1 interaction, increase or decrease; Q99759; bead-based flow cytometry, Alexa488-MEK5 binding to MEKK3; actives lie on both sides; 0 = blocked by unlabeled MEK5, 100 = vehicle; binding response (% of control), % at 10 µM; actives 1.4% (n = 290,000);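 active = binding response more than 3 SD above or below the average of its plate-row segment, actives on both sides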;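 note: Alexa488 bead fluorescence after subtracting the streptavidin-only scavenger bead signal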
# Target sequence (Q99759 whole entry, looked up): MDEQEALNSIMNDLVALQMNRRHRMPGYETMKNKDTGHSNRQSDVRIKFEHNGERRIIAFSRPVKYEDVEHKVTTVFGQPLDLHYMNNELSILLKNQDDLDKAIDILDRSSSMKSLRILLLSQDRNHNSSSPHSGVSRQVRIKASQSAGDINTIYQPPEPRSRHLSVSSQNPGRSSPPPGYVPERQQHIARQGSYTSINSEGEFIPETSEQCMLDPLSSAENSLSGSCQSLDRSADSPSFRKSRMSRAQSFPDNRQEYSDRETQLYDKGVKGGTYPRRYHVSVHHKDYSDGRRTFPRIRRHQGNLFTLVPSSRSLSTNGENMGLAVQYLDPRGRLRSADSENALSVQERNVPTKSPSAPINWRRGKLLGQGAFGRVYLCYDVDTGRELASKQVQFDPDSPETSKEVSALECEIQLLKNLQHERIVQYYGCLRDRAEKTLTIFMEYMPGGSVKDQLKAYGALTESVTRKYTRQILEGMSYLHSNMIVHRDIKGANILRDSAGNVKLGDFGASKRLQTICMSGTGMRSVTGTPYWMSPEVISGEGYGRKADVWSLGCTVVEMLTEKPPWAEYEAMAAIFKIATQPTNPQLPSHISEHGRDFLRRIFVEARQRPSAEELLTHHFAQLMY
# MEKK2 mut-MEK5: signal of MEK5 binding to mutant human MEKK2 PB1 domain; bead flow cytometry, Alexa488-MEK5 binding to MEKK2 mutant; percent response, % at 10 µM; AID 1530; actives 0.35% (n = 290,000); in the data active = percent response above about 24%, passing the limit was not always enough
# MEKK2wt confirm: raises or lowers MEK5 binding to wildtype human MEKK2, retest; binding response (% of control), % at 10 µM; bead flow cytometry, Alexa488-MEK5 binding to MEKK2 WT; actives lie on both sides; shares compounds with MEKK3 PB1 HTS; actives 2.4% (n = 5,900); in the data active = binding response below about 16% or above about 210%; inactive = in between
# MEKK2mut confirm: signal of MEK5 binding to mutant human MEKK2, retest; percent response, % at 10 µM; bead flow cytometry, Alexa488-MEK5 binding to MEKK2 mutant; shares compounds with MEKK3 PB1 HTS; actives 2% (n = 5,900); in the data active = percent response mostly above about 71%, no sharp cut-off; inactive = mostly below about 38%;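 note: higher means compound restores mutant binding toward wildtype level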
# MEKK3 confirm: MEKK3-MEK5 PB1 inhibition, single concentration confirmation. shares compounds with MEKK3 PB1 HTS. AID 1894. actives 1.8% (n = 5,900). bead flow cytometry, Alexa488-MEK5 binding to MEKK3; hits give low values. binding response (% of control), % at 10 µM;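 active = binding response below 72% of control, or above a set upper limit, though filed actives all read lower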;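 note: 100% = DMSO only wells and 0% = binding blocked by excess unlabeled MEK5; lower values mean stronger disruption of MEK5 binding to MEKK3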
# Active calls of the source: *; / = no result shown; [ ] = another dose, or the depositor's remark. Rows were chosen to be rich in hits. Some 2.9% of all compounds tested hit in one or more screens of this group.
SMILES,Beta2AR agonist,MEKK2wt PB1 HTS,GRK2 aptamer HTS,MEKK3 PB1 HTS,MEKK2 mut-MEK5,MEKK2wt confirm,MEKK2mut confirm,MEKK3 confirm
Cc1sc2ncnc(Sc3nnnn3-c3ccccc3)c2c1C,1,81,0,78*[inhibitor],-14,91,-14,95
CN1CCc2c(sc3c2C(=O)NC(c2cn(Cc4ccccc4)c4ccccc24)N3)C1 (configuration not stated),-175,182*,0,92,66*,240*,107*,109
CCC(NC(=O)NCc1ccccc1)(C(F)(F)F)C(F)(F)F,-1,106,0,151*,0,101,2,104
COc1cc(C(=O)NC(=S)N2CCCCCC2)cc(OC)c1OC,-2,80,0,68,-4,/,/,/
Cc1csc2c(NCCCN3CCOCC3)ncnc12,5,136,1,137*,27,104,3,104
O=[N+]([O-])c1cnc(N2CCCCC2)c([N+](=O)[O-])c1,-1,103,1,102,0,/,/,/
Cc1cc(C)cc(C(=O)NC(CC(N)=O)c2ccc(N3CCN(C)CC3)c([N+](=O)[O-])c2)c1 (configuration not stated),-2,95,0,98,-8,/,/,/
Cc1ccc(S(=O)(=O)n2c3ccc(Cl)cc3c3nc(C)sc32)cc1,7,106,/,150*,-1,102,5,104
O=C(CN1CCOCC1)NNc1c2ccccc2nc2ccccc12,-13,37*[inhibitor],3,40*[inhibitor],-9,103,-3,105
CCOc1ccccc1N1CC(C(=O)N(Cc2nnc(-c3ccccc3Cl)o2)C2CC2)CC1=O (configuration not stated),5,/,0,/,/,/,/,/
COc1ccc(C(=O)NCCNc2nc3ccc(C)cc3cc2C#N)cc1OC,15,96,3,101,6,/,/,/
Cc1ccc(-c2ccc(SCC(=O)N3CCN(c4ccccc4)CC3)nn2)cc1,-1,105,2,138*,1,105,-3,102
CCN(CC)S(=O)(=O)c1ccc(C2=NOC3(C2)N(C)c2ccccc2C3(C)C)cc1 (configuration not stated),0,95,0,94,-2,/,/,/
COC(=O)N/N=C/c1cn(CCOc2ccccc2)c2ccccc12,-16,-17*[inhibitor],2,-1.0*[inhibitor],-38,97,-7,102
Cc1ccc(S(=O)(=O)/N=C(/Nc2cccc3ccccc23)c2ccc(F)cc2)cc1,-8,94,4,97,-5,/,/,/
COc1ccc(NC(=O)CSc2nnc(Cn3cnc([N+](=O)[O-])n3)n2C)cc1,3,77,3,41*[inhibitor],1,100,-3,101
O=C(C[n+]1cc(-c2ccc(Cl)cc2)n2c1CCC2)N1c2ccccc2Sc2ccccc21,1,157*,0,100,29,146,19,103
c1ccc(-c2nc3ccccc3[nH]2)cc1,-25,108,3,103,8,/,/,/
CCc1ccc(N(CC(=O)NCc2ccco2)C(=O)CCC(=O)Nc2ccccn2)cc1,7,90,0,91,-8,/,/,/
O=C(O)C1Cc2c([nH]c3ccccc23)C(c2ccc3c(c2)OCO3)N1 (configuration not stated),10,6.0*[inhibitor],0,97,13,101,-4,100
Cc1ccc(C)c(NC(=O)Cn2nc(-c3ccccc3)nc2-c2ccccc2)c1,-4,98,2,100,0,/,/,/
CN1C(C(=O)Nc2ccc(C(=O)O)cc2)=C(O)c2ccccc2S1(=O)=O,-2,/,0,/,/,/,/,/
O=C(Nc1ccc(S(=O)(=O)N2CCCC2)cc1)c1ccc(Br)o1,-3,96,3,97,1,/,/,/
Cc1cccc(OCC(O)Cn2ccnc2C)c1 (configuration not stated),5,116,0,107,4,/,/,/
Cn1c(Cn2c(C(F)(F)F)nc3ccccc32)nc2ccccc21,-3,110,0,109,24*,102,5,103
SMILES,Beta2AR agonist,MEKK2wt PB1 HTS,GRK2 aptamer HTS,MEKK3 PB1 HTS,MEKK2 mut-MEK5,MEKK2wt confirm,MEKK2mut confirm,MEKK3 confirm
Cc1nnc(Nc2ccccc2)n(N)c1=O,15,-1.0*[inhibitor],0,0.0*[inhibitor],-21,104,7,104
Cc1csc(SCC(=O)NCc2ccccc2)n1,11,102,1,101,-1,/,/,/
CCCc1nc2c(sc3nc4c(cc32)COC(C)(C)C4)c(=O)o1,4,94,0,101,-2,/,/,/
CC(C)(C)C(=O)OCc1nc(-c2ccc(F)cc2)cs1,10,44*[inhibitor],2,54,-24,94,-11,95
COC(=O)c1ccc(NC(=O)CSc2nnc(COc3ccccc3)n2C)cc1,4,120,0,113,24*,99,3,105
COc1ccc2oc(=Nc3ccccc3)c(-c3nc4ccccc4[nH]3)cc2c1,-14,111,0,101,18,/,/,/
CC(C)OP(=O)(c1ccccc1)c1ccccc1,-6,109,3,153*,0,115,8,105
N#Cc1ccc(C(=O)CSc2n[nH]c(=O)n2-c2cccnc2)cc1,3,100,2,98,-6,/,/,/
O=C1c2nccnc2C(=O)N1c1ccc(F)cc1,4,112,5,130*,0,105,6,100
CC(C)CCN1CCN(CC(c2ccccc2)c2ccccc2)CC1CCO (configuration not stated),3,102,0,99,-4,/,/,/
COc1ccccc1C(=O)Nc1ccnn1C1CCN(CC2CC=CCC2)CC1 (configuration not stated),-6,98,0,102,-9,/,/,/
CCCCCCOC(=O)C[N+](C)(C)CCOC1CC2CCC1(C)C2(C)C (configuration not stated),-7,202*,0,113,14,146,23,106
COc1ccc(/C=C(/NC(=O)c2ccco2)C(=O)N2CCCC2=O)cc1,-12,59*[inhibitor],0,64*[inhibitor],-26,97,-12,94
COc1ccc(C2CC(c3cccs3)=NN2S(=O)(=O)c2ccc(C)cc2)cc1 (configuration not stated),4,126,0,118,11,/,/,/

# Screens: PubChem BioAssay, NMMLSC
